High-throughput results as filed in PubChem BioAssay.
hgDAF-12 ag = hgDAF-12 agonism, primary luciferase screen. HEK293 GAL4-hgDAF12 UAS-luciferase reporter, agonist luminescence; normalized to butyrate control. activation, % at 6.8 µM. 370,000 tested, 1.8% active. AID 687014;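 active = activation above a cutoff set at the mean of all screened compounds plus 3 SD, cut at about 10% in these data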;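 also: 0% = DMSO wells and 100% = sodium butyrate wells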
SMARCA2 activ = SMARCA2 function activation, primary screen. MG213 cells, MMTV-luciferase reporter, dexamethasone, overnight. activation, % at 9.1 µM. 370,000 tested, 1% active. AID 652017; in the data active = activation above about 7.8%;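 also: 0% = vehicle wells and 100% = reference activator wells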
hcDAF12 agonist = activates DAF-12 receptor from parasite H. contortus; HEK293 hcDAF-12 lit1-tk-luc reporter, luminescence; 0% DMSO, 100% Δ7-dafachronic acid; activation, % at 6.8 µM; 370,000 tested, 1.4% active; AID 652067;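 active = activation above the mean of all tested compounds plus 3 SD, cut at about 5.5% in these data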;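 also: 100% = response to 3 µM Δ7-dafachronic acid high control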
ssDAF12 agonist = activators of S. stercoralis DAF-12 nuclear receptor | 370,000 tested, 1% active | activation, % at 6.8 µM | HEK293 ssDAF-12/GRIP1 lit1-tk-luc reporter, luminescence; % of 3 µM dafachronic acid response;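 active = activation above the mean over all tested compounds plus 3 SD, cut at about 0.9% in these data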;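 also: 0% = DMSO-only wells and 100% = 3 µM delta7-dafachronic acid wells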
DAX1 inh = inhibitors of DAX1 repression of SF-1 activated StAR promoter. HEK293T StAR-luciferase reporter, SF-1/DAX-1 repression relief. inhibition, % at 6.8 µM. 370,000 tested, 1.1% active. AID 652010;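 active = inhibition above the mean over all tested compounds plus 3 SD, cut at about 3.6% in these data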;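 also: 0% = DAX-1 cells with DMSO and 100% = cells lacking DAX-1 with DMSO; higher inhibition means more luminescence from relief of DAX-1 repression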
SMARCA2 conf = confirmation of SMARCA2 (BRM) function activators | shares compounds with SMARCA2 activ | activation, % at 9.1 µM | AID 652260 | 3,500 tested, 30% active | MG213 cells, MMTV-luciferase with dexamethasone, luminescence, overnight; MG213 cells expressing E1A, Rb sequestered; DMSO wells 0%, reference activator 100%;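 active = activation above its plate's cutoff, the mean activation of tested wells plus 3 SD, cut at about 7.9% in these data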
GAL4-VP16 Luc = counter-screen for SMARCA2 activators: GAL4-VP16 luciferase reporter activation; shares compounds with SMARCA2 activ; activation, % at 9.1 µM; HEK293 GAL4-VP16 pG5luc reporter, luciferase luminescence; scaled: DMSO wells 0%, SAHA wells 100%; 3,500 tested, 41% active; AID 686939;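 active = activation above the solvent-only control well mean plus 3 SD, averaged across control plates, cut at about 5.2% in these data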
* hit, by the source's call. Shown are actives, neighbours in structure and some others; about 4.2% of the full set was active somewhere.

For CCc1c(C(=O)C(C)O)c2n3c1CCC[C@@H]3CC2 (stereo partly specified) the results were hgDAF-12 ag 3, hcDAF12 agonist 0 and ssDAF12 agonist 0.
`CCN(CC)c1ccc(Nc2cc3n(c(=O)n2)CCc2cc(OC)c(OC)cc2-3)cc1` gave hgDAF-12 ag -6, SMARCA2 activ 14*, hcDAF12 agonist -6, ssDAF12 agonist -2, DAX1 inh 0, SMARCA2 conf 18* and GAL4-VP16 Luc 3.
Screening COc1ccc(-c2nc(N)ncc2-c2ccc(OC)c(OC)c2)c(O)c1 returned hgDAF-12 ag -2, SMARCA2 activ 8.1*, hcDAF12 agonist -3, ssDAF12 agonist -1, DAX1 inh -1, SMARCA2 conf 7 and GAL4-VP16 Luc 1.
`N#CCC(=O)Nc1nc(-c2ccc3c(c2)OCCO3)cs1` gave hgDAF-12 ag 7, SMARCA2 activ 4, hcDAF12 agonist 2, ssDAF12 agonist 0 and DAX1 inh 1.
For Cc1nn(C(=O)CNC(=O)c2ccccc2)c(C)c1C the results were hgDAF-12 ag -1, SMARCA2 activ -3, hcDAF12 agonist -1, ssDAF12 agonist -1 and DAX1 inh 2.
For O=C1Nc2ccccc2/C1=N\N=C\c1ccc(O)c(O)c1 the results were hgDAF-12 ag 0, SMARCA2 activ 9.5*, hcDAF12 agonist 3, ssDAF12 agonist -1, DAX1 inh 0, SMARCA2 conf 2 and GAL4-VP16 Luc 6.4*.
Screening Cc1cc(C)nc(NC(=O)/C=C/c2ccc3c(c2)OCO3)c1 returned hgDAF-12 ag 10, SMARCA2 activ 11*, hcDAF12 agonist 3, ssDAF12 agonist 0, DAX1 inh 4.2*, SMARCA2 conf 9.9* and GAL4-VP16 Luc 8.4*.
`CCCCOCCCNC(=O)C[C@H]1C[C@@]2(C(=O)OC)C(=C[C@H](C3CCCC3)O[C@@H]2C)N(Cc2ccco2)C1=O` gave hgDAF-12 ag 0, SMARCA2 activ -2, hcDAF12 agonist 0, ssDAF12 agonist -1 and DAX1 inh 0.
`C[C@H]1COc2cc(Br)ccc2S(=O)(=O)N1Cc1cn(CCC2OCCO2)nn1` gave hgDAF-12 ag 0, SMARCA2 activ -5, hcDAF12 agonist -1, ssDAF12 agonist -1 and DAX1 inh 0.
COC(=O)[C@]12C[C@H](CC(=O)N3CCCCC3)C(=O)N(Cc3ccc4c(c3)OCO4)C1=C[C@H](COCc1ccccc1)O[C@@H]2C was read as hgDAF-12 ag -2, SMARCA2 activ -3, hcDAF12 agonist -2, ssDAF12 agonist -1 and DAX1 inh -2.
For CN1CCN(S(=O)(=O)c2cccc(C(=O)Nc3sc4c(c3-c3nc5ccccc5[nH]3)CCCC4)c2)CC1 the results were hgDAF-12 ag 6, SMARCA2 activ 21*, hcDAF12 agonist 6.1*, ssDAF12 agonist 0, DAX1 inh 0, SMARCA2 conf 4 and GAL4-VP16 Luc 4.
Cc1ccc(Cn2cc(CN3[C@@H](CC(C)C)COc4cc(Br)ccc4S3(=O)=O)nn2)cc1 was read as hgDAF-12 ag 6, SMARCA2 activ 0, hcDAF12 agonist 0, ssDAF12 agonist -1 and DAX1 inh 0.
c1ccc(-c2cc(NCCN3CCCCC3)c3ccccc3n2)cc1 was read as hgDAF-12 ag 4, SMARCA2 activ 25*, hcDAF12 agonist 1, ssDAF12 agonist -1, DAX1 inh 0, SMARCA2 conf 78* and GAL4-VP16 Luc 0.
For CCC(=O)Nc1sc(C(=O)Nc2ccccc2OC)c(C)c1C(=O)OC the results were hgDAF-12 ag 2, SMARCA2 activ 1, hcDAF12 agonist 2, ssDAF12 agonist 0 and DAX1 inh 0.
`COC(=O)C1CN(Cc2ccc(F)cc2)CCS(=O)(=O)N1Cc1ccc(F)cc1` (stereo unspecified) gave hgDAF-12 ag -1, SMARCA2 activ -1, hcDAF12 agonist -3, ssDAF12 agonist -1 and DAX1 inh -1.
Screening Cc1cccc(C(=O)O/N=C(\N)c2ccc(Cl)cc2)c1 returned hgDAF-12 ag 5, SMARCA2 activ 9.0*, hcDAF12 agonist 5.6*, ssDAF12 agonist 1.0*, DAX1 inh 0, SMARCA2 conf 8 and GAL4-VP16 Luc 5.
Cc1ccc(S(=O)(=O)c2nc(-c3ccc(F)cc3)oc2N2CCOCC2)cc1 was read as hgDAF-12 ag -2, SMARCA2 activ 12*, hcDAF12 agonist 2, ssDAF12 agonist -1, DAX1 inh 0, SMARCA2 conf -2 and GAL4-VP16 Luc -1.
CC1CCN(C(=O)c2cc3ccccc3o2)CC1 was read as hgDAF-12 ag 6, SMARCA2 activ 2, hcDAF12 agonist 4, ssDAF12 agonist -1 and DAX1 inh 2.
Screening O=c1c2[nH]c3cccc(Cl)c3c2ncn1CC1CCCO1 (stereo unspecified) returned hgDAF-12 ag 1, SMARCA2 activ 8.2*, hcDAF12 agonist 3, ssDAF12 agonist -1, DAX1 inh 1, SMARCA2 conf 5 and GAL4-VP16 Luc 3.
`N#CC(C#N)=Cc1ccc(NC(=O)c2ccc(Br)cc2)cc1` gave hgDAF-12 ag 8, SMARCA2 activ 9.2*, hcDAF12 agonist 1, ssDAF12 agonist 0, DAX1 inh 0, SMARCA2 conf 4 and GAL4-VP16 Luc 5.
`CCCCCCOC(=O)c1ccc(N)cc1` gave hgDAF-12 ag 6, SMARCA2 activ 8.0*, hcDAF12 agonist 1, ssDAF12 agonist -1, DAX1 inh 1, SMARCA2 conf 6 and GAL4-VP16 Luc 5.8*.
For CCOC(=O)c1ccc(N2Cc3ccccc3C2=N)cc1 the results were hgDAF-12 ag 2, SMARCA2 activ 12*, hcDAF12 agonist 0, ssDAF12 agonist -1, DAX1 inh 0, SMARCA2 conf 11* and GAL4-VP16 Luc 3.
For O=C(C1=C(O)C(=O)N(c2nccs2)C1c1ccccc1)c1cc2ccccc2o1 (stereo unspecified) the results were hgDAF-12 ag 9, SMARCA2 activ 14*, hcDAF12 agonist 4, ssDAF12 agonist 0, DAX1 inh 1, SMARCA2 conf -1 and GAL4-VP16 Luc 3.
COC(=O)c1ccc(NC(=S)NC2c3ccccc3CC2O)cc1 (stereo unspecified) was read as hgDAF-12 ag 1, SMARCA2 activ 8.3*, hcDAF12 agonist 0, ssDAF12 agonist -1, DAX1 inh 0, SMARCA2 conf 4 and GAL4-VP16 Luc 0.
Screening COC(=O)C1CN(Cc2cn(Cc3ccccc3)nn2)CCS(=O)(=O)N1Cc1ccc(F)cc1 (stereo unspecified) returned hgDAF-12 ag -1, SMARCA2 activ -4, hcDAF12 agonist -3, ssDAF12 agonist -1 and DAX1 inh -2.
